Out of some 580,000 compounds screened, about 6,100 (1.1%) were called active. Another 15% or so got no clear call; they are omitted. Calls come from the whole dose curve; as a rule, active = well fitted inhibition curve with a large enough effect; inconclusive = small, poorly fitted or top-dose-only effect, or another doubt; inactive = no such curve, though single readings can be large or run the other way. The full list was thinned out, with actives kept by preference.
target: Polyunsaturated fatty acid lipoxygenase ALOX12 (Homo sapiens) (UniProt P18054); assay: Primary qHTS assay for inhibitors of human arachidonate 12S-lipoxygenase (ALOX12): Round 2; conditions: purified 12hLO, xylenol orange hydroperoxide absorbance; series mostly up to 108 µM; activity change, negative = inhibition: at the top concentration
Sequence (P18054 whole entry, looked up): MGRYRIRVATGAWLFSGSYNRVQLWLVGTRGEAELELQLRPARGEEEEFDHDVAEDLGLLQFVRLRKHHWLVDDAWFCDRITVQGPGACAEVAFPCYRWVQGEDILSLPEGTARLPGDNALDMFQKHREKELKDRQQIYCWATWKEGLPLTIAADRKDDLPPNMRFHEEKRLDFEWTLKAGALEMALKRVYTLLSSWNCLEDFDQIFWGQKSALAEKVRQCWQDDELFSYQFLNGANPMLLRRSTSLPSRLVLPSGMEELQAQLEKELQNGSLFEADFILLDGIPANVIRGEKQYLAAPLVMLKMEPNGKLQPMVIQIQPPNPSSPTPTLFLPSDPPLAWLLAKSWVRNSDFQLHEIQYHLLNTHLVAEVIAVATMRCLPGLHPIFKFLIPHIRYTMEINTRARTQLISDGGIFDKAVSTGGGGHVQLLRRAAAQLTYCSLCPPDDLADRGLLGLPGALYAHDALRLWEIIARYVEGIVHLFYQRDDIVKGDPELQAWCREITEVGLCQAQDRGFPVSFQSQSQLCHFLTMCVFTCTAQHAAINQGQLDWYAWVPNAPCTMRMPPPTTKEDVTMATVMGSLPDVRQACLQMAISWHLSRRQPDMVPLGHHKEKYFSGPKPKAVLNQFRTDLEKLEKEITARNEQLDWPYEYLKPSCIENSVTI
Summary of the method: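 Purified human 12hLO at 150 nM in 25 mM Hepes, 0.01% Triton X-100, pH 7.0, preincubated 15 min at room temperature with compound. Reaction started with 40 uM arachidonic acid, 30 min at room temperature. Hydroperoxide measured by Fe-xylenol orange, 573/405 nm absorbance ratio.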
% is set by controls: 0 for no effect and ±100 for the full control effect; potency is the fitted concentration of half-maximal effect.

Row | Structure (SMILES) | activity change, negative = inhibition | Potency
1 | CCOC(=O)c1c(NC(=O)c2c(-c3ccccc3)noc2C)sc2c1CCC2 | -13.9% (inactive) | 
2 | C/C(=N\NC(=O)CNC(=O)C(c1ccccc1)c1ccccc1)c1ccc(C)cc1 | 11% (inactive) | 
3 | CC1CCCCC1NC(=O)CSc1nnc(-c2ccncc2)n1CCCN(C)C (configuration not stated) |  | 0.355 µM (active)
4 | Cc1ccc(S(=O)(=O)N(CC(=O)Nc2cccnc2)c2ccc(Br)cc2)cc1 |  | 22.4 µM (active)
5 | CO[C@H]1C(=O)N(C(C)C)[C@H]1C1CCN(C(=O)Nc2ccc(C)c(C)c2)CC1 | 12.5% (inactive) | 
6 | CCc1ccc(-n2ccc3nc(N4CCc5ccccc5C4)ncc3c2=O)cc1 |  | 39.8 µM (active)
7 | C[C@H]1CN(C(=O)Nc2ccc(F)cc2)C[C@@H]1c1nc(-c2ccccc2)no1 | -4.94% (inactive) | 
8 | N#Cc1ccccc1Sc1ccccc1C(=O)NC1CCCCC1 | -23.6% (inactive) | 
9 | C=CCOc1ccc(NC(=O)c2ccncc2)cc1 | -6.7% (inactive) | 
10 | COc1ccc(C2CC(=O)NC(SCC(=O)Nc3c(C)cccc3C)=C2C#N)cc1OC (configuration not stated) | -3.6% (inactive) | 
11 | Cc1ccc(N=C2NC(=O)/C(=C/C=C/c3ccco3)S2)cc1C |  | 10 µM (active)
12 | Clc1cccc(CN2CCN(Cc3nnsc3Cl)CC2)c1 | 22.4% (inactive) | 
13 | Cc1nn(-c2ccccc2)c2[nH]c(C(F)(F)F)cc(=O)c12 | 0% [at 57.4 µM] (inactive) | 
14 | Cc1[nH]n(C)c(=O)c1C(=O)c1c(-c2c(Cl)cccc2Cl)noc1C | -37.5% (inactive) | 
15 | Cc1[nH]c2ccccc2c1C(=O)CSc1nnc(CC(C)c2ccccc2)o1 (configuration not stated) | -13.7% (inactive) | 
16 | Cn1c(=O)[nH]c(=O)c2c1nc(SCCO)n2Cc1ccc(Cl)cc1 | -28.4% (inactive) | 
17 | Cc1cc2ccccc2n1CC(=O)Nc1ccc(Oc2ccccc2)cc1 | -0.868% (inactive) | 
18 | Cc1cc2oc(=O)cc(COC(=O)c3cc(S(=O)(=O)N(C)C)ccc3NCCO)c2cc1C | -22% (inactive) | 
19 | CCOc1ccc(C(=O)NCc2n[nH]c(=O)c3ccccc23)cc1OCC | 10.8% (inactive) | 
20 | C=CCSc1nc2c(c(=O)[nH]c(=O)n2C)n1Cc1cccc(C)c1 | -77.9% (inactive) | 
21 | CCCCNC(=S)N/N=C1\CCCCc2ccccc21 |  | 31.6 µM (active)
22 | COc1ccc(-c2ccc3nnc(CNC(=O)C(C)Oc4ccc(Cl)cc4)n3n2)cc1 (configuration not stated) | -1.11% (inactive) | 
23 | Cc1ccc(C(=O)NC(C)C)c(Cl)c1 | 25.9% (inactive) | 

Row | Structure (SMILES) | activity change, negative = inhibition | Potency
24 | Cc1cccc(NC(=O)CSc2nc(-c3ccco3)cc(C(F)(F)F)n2)c1C | -12.8% (inactive) | 
25 | O=C1COc2ccc(C(=O)COC(=O)c3nn(Cc4ccccc4)c(=O)c4ccccc34)cc2N1 | -18.9% (inactive) | 
26 | Cc1ccc(C(=O)N2CCC(c3nn(-c4ccccc4)c(=O)[nH]3)CC2)cc1 | 4.19% (inactive) | 
27 | COc1ccccc1C(=O)OCc1ccc(F)cc1 | 1.27% (inactive) | 
28 | COc1ccc(NC(=O)[C@@H]2C[C@@H](c3cccc(C(F)(F)F)c3)N(Cc3cnn(C)c3)C2)cn1 | 0.79% (inactive) | 
29 | COc1cc(/C=N/O)ccc1O | -22.4% (inactive) | 
30 | Cc1ccc(/C=N/Nc2ccccc2C(F)(F)F)cc1 | 37.1% (inactive) | 
31 | O=C(OCC(=O)N1CCOCC1)c1ccc2ccccc2c1 | 198% (inactive) | 
32 | Cc1cccc(NC(=O)c2cccc(C(=O)Nc3cccc(C)c3C)n2)c1C |  | 3.16 µM (active)
33 | O=S(=O)(NC1CC1)c1ccc2c3c(cccc13)CC2 | 8.58% (inactive) | 
34 | CCOc1ccc(-c2nc(CN3CCN(C(=O)Nc4ccccc4OC)CC3)c(C)o2)cc1 | -12% (inactive) | 
35 | COc1ccc(C(=O)CSc2nnc(NC(=O)C3CC(=O)N(c4cccc(OC)c4)C3)s2)cc1 (configuration not stated) | 8.34% (inactive) | 
36 | COc1cccc(-c2nc3n(n2)C(c2ccccc2Cl)C(C(N)=O)=C(C)N3)c1 (configuration not stated) | 337% (inactive) | 
37 | Cc1c(S(=O)(=O)N2CCCC2c2cccc(F)c2)cnn1C(F)F (configuration not stated) | 4.32% (inactive) | 
38 | CC(CNC(=O)c1cc2ccccc2s1)N1CCCC1 (configuration not stated) | -16.1% (inactive) | 
39 | O=C(Nc1ccc(S(=O)(=O)Nc2ncccn2)cc1)C12CC3CC(CC(C3)C1)C2 | 1.9% (inactive) | 
40 | COc1ccc(/C(O)=C2\C(=O)C(=O)N(Cc3ccco3)C2c2ccc(OC)cc2OC)cc1 (configuration not stated) |  | 14.1 µM (active)
41 | O=C(c1cccc(F)c1)N1CCC(O)(c2cccnc2)CC1 | 0% (inactive) | 
42 | Cc1ccc(CS(=O)Cc2ccc(Cl)cc2)cc1 (configuration not stated) | -10.9% (inactive) | 
43 | CCOC(=O)c1ccc(Nc2c(C(=O)OCC)cnc3ccc(OCC)cc23)cc1 | -26.7% (inactive) | 
44 | COC(=O)c1ccc(OCc2cccc(C#N)c2)c(OC)c1 | -23.9% (inactive) | 
45 | CC(C(=O)NC(=O)NC1CCCCC1)n1cnc2c1c(=O)n(C)c(=O)n2C (configuration not stated) | -6.16% (inactive) | 
46 | CCOC(=O)C1=C(c2ccccc2)N=C2SCC(=O)N2C1c1ccc(O)c(OC)c1 (configuration not stated) | 16% (inactive) | 

Row | Structure (SMILES) | activity change, negative = inhibition | Potency
47 | N#Cc1cc(NCC(=O)N2CCNC2=O)ccc1Cl | 14.5% (inactive) | 
48 | CCOC(=O)COc1ccc2c(=O)c(-c3ccc(OC)c(OC)c3)c(C)oc2c1 | 7.48% (inactive) | 
49 | CC(C)(C)OC(=O)C(C#N)c1cnccn1 (configuration not stated) | 0.566% (inactive) | 
50 | CCOc1ccc(CNC(=O)c2ncoc2-c2cccs2)cc1OC | 29.3% (inactive) | 
51 | COc1ccc(NC(=O)c2cn(-c3ccccc3)nc2SC)cc1 | -7.47% (inactive) | 
52 | CCCN(CC(F)(F)F)C(=O)c1ccc(NC(=O)NC(C)C)cc1 | -27.5% (inactive) | 
53 | Cc1cnc(CNc2nc(-c3cccnc3)nc3ccccc23)cn1 | -15.3% (inactive) | 
54 | CCOc1ccc(CNS(=O)(=O)c2ccc(-c3ccc(=O)[nH]n3)o2)cc1 | 1.93% (inactive) | 
55 | Cc1cccc2c1NC(=O)C21CC(=O)Nc2c1cnn2C(C)(C)C (configuration not stated) | -1.1% (inactive) | 
56 | Cc1ccc(NC(=O)c2c(NC(=O)CCC(=O)O)sc3c2CCCCC3)cc1 |  | 20 µM (active)
57 | CC(=O)NC1(C)CCN(Cc2cccc(-c3ccc(C(=O)c4ccccc4)cc3)c2)C1 (configuration not stated) |  | 39.8 µM (active)
58 | C/C(=N\NC(=S)NCc1ccccc1)c1ccc(Cl)cc1 |  | 31.6 µM (active)
59 | Cc1cnc(-c2ccccc2)n1CCNC(=O)CCC1CCCC1 | 7.92% (inactive) | 
60 | CC1CCCCN1C(C)CNC(=S)Nc1ccc(F)cc1F (configuration not stated) | -8.73% (inactive) | 
61 | Cc1nn(C)c2nc(C(C)C)cc(C(=O)N3CCN(c4ncccn4)CC3)c12 | 43.9% (inactive) | 
62 | CN(C)c1ncnc2sc3c(c12)CCN(Cc1ccccc1)C3 | 48% (inactive) | 
63 | Cc1cccc(-c2nc3cnccn3c2NCCC(=O)N2CCCCCC2)c1 | -13.1% (inactive) | 
64 | O=C1CC(c2ccccc2)C(c2ccccc2)=NN1 (configuration not stated) | 2.96% (inactive) | 
65 | O=C(CSc1nnc(-c2ccccc2)c2ccccc12)c1ccc2c(c1)OCCCO2 |  | 44.7 µM (active)
66 | Cn1cc(CN2CCn3c(nnc3[C@@H]3C[C@@H](O)CN3Cc3ccccc3)C2)c2ccccc21 | -4.36% (inactive) | 
67 | Cc1cccnc1C(NC(=O)C1CCN(Cc2ccc(Cl)c(Cl)c2)CC1)c1ccc(Cl)cc1 (configuration not stated) | -10.3% (inactive) | 
